Assay [1] can be described thus: qHTS assay for small molecule agonists of the p53 signaling pathway (AID 651631; calls by dose curve; also: nearly all actives have a fitted effect of over 15% in size). A digest of the protocol:
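Quantitative high-throughput format: 4,000 p53RE-bla HCT-116 cells/well, 5 h pre-incubation, 16 h compound exposure at 37 °C, 2 h room-temperature substrate step, fluorescence intensity measured.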
On the technique in general: qHTS replaces the single test concentration by a dilution series.

Assay [2] in a line: qHTS assay for small molecules that induce genotoxicity in human embryonic kidney cells expressing luciferase-tagged ATAD5 (AID 651632). Also: nearly all actives have a fitted effect of over 15% in size. The gist of the method: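 Genotoxicity read-out via ATAD5-luciferase: HEK293T cells, 16 hr compound incubation at 37C, Amplite detection.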
Assay [3] can be described thus: qHTS assay for small molecule agonists of the p53 signaling pathway - cell viability (AID 651633; calls by dose curve;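 also: p53RE-bla HCT reporter cells with a stable beta-lactamase p53 reporter; series mostly up to about 83 µM; nearly all actives have a fitted effect of over 30% in size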). The gist of the method:
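p53RE-bla cells were treated with compound for 16 hours at 37 C. Cytotoxicity was then measured as CellTiter-Glo luminescence after 30 min at room temperature.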

Assay [4] is described as follows: qHTS assay for small molecules that induce genotoxicity in human embryonic kidney cells expressing luciferase-tagged ATAD5 - cell viability (AID 651634; calls by dose curve; also: nearly all actives have a fitted effect of over 25% in size). The gist of the method:
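Live-cell protease activity (CellTiter-Fluor, fluorescence) indicates viability. HEK293T cells with luciferase-tagged ATAD5; 15.5 hr compound treatment at 37C.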

Assay [5] can be described thus: qHTS assay for small molecule disruptors of the mitochondrial membrane potential - cell viability (AID 720634; calls by dose curve;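 also: human HepG2 liver cancer cells; series mostly up to about 83 µM; nearly all actives have a fitted effect of over 20% in size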). A digest of the protocol:
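Human hepatoma HepG2 cells were treated for 1 hr with test chemicals, then given m-MPI dye and CellTiter-Glo. Cell viability reflects luminescence proportional to cellular ATP.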

Assay [6] in a line: qHTS assay for small molecule disruptors of the mitochondrial membrane potential (AID 720635). The gist of the method: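 HepG2 cells exposed to compound 1 hr at 37C, then Mito-MPS dye 30 min. Ratio read of aggregate (540/590 nm) versus monomer (490/535 nm) fluorescence.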
Assay [7] is described as follows: qHTS assay to test for compound auto fluorescence at 590 nm (red) in HepG2 cells (AID 720674). A digest of the protocol:
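Fluorescence at 590 nm emission following 540 nm excitation was recorded from HepG2 wells one hour after compound transfer, with DMSO-only wells as vehicle and Rose Bengal sodium equivalency as the scale.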

Assay [8] in a line: qHTS assay to test for compound auto fluorescence at 535 nm (green) in HepG2 cells (AID 720675).
Assay [9] is described as follows: qHTS assay to test for compound auto fluorescence at 460 nm (blue) in HEK293 cells (AID 720678). A digest of the protocol:
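Triamterene serves as the blue fluorophore standard. Compound signal at 405/460 nm is read in HEK293 wells (2,000 cells, 10% dialyzed FBS) after overnight treatment at 37C.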

Assay [10] is described as follows: qHTS assay to test for compound auto fluorescence at 535 nm (green) in HEK293 cells (AID 720680).
Assay [11] is described as follows: qHTS assay to test for compound auto fluorescence at 460 nm (blue) in HEK293 cell free culture (AID 720681). A digest of the protocol:
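Compounds were added to cell-free DMEM with 10% FBS and fluorescence read directly. The blue channel used 405 nm excitation and 460 nm emission, with triamterene as the reference fluorophore.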

Assay [12] in a line: qHTS assay to test for compound auto fluorescence at 535 nm (green) in HEK293 cell free culture (AID 720682). A digest of the protocol: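 Measurement is a direct plate read of green fluorescence (485 nm in, 535 nm out) after compound addition to serum-supplemented DMEM lacking cells, with fluorescein used to express intensities.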
The nature of assay [13]: qHTS assay to test for compound auto fluorescence at 590 nm (red) in HEK293 cell free culture (AID 720683). The gist of the method:
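Cell-free wells of DMEM with 10% FBS received compound, and intrinsic fluorescence was read at excitation/emission 540/590 nm. Values expressed as equivalence to Rose Bengal sodium.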

Assay [14] can be described thus: qHTS assay to test for compound auto fluorescence at 590 nm (red) in HepG2 cell free culture (AID 720684). A digest of the protocol:
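Compounds are added to culture medium (MEM, 10% FBS) lacking cells, then fluorescence is read at excitation 540 nm, emission 590 nm, with Rose Bengal sodium as the equivalency standard.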

Assay [15] in a line: qHTS assay to test for compound auto fluorescence at 460 nm (blue) in HepG2 cell free culture (AID 720685). The gist of the method: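 Compound (23 nL) or DMSO pinned into cell-free MEM with 10% FBS; blue fluorescence read at 405/460 nm excitation/emission, expressed as auto-fluorescence equivalency to triamterene.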
Assay [16] can be described thus: qHTS assay to test for compound auto fluorescence at 535 nm (green) in HepG2 cell free culture (AID 720686).
Assay [17] can be described thus: qHTS assay to test for compound auto fluorescence at 460 nm (blue) in HepG2 cells (AID 720687). A digest of the protocol:
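HepG2 cells in MEM with 10% FBS, attached overnight at 37 C, were exposed to compound or DMSO for 1 hr at 37 C, 5% CO2. Blue fluorescence was read at 405/460 nm, with triamterene as reference fluorophore.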

Assay [18] has as its target Glucocorticoid receptor (Homo sapiens) (UniProt P04150). As to the kind of experiment: qHTS assay to identify small molecule agonists of the glucocorticoid receptor (GR) signaling pathway (AID 720691; active = well fitted activation curve with a large enough effect in the signal ratio in the repeat runs, not every such curve was filed as active; the % refers to the signal ratio). A digest of the protocol:
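Beta-lactamase reporter activity, read as fluorescence intensity, was measured in GR-bla HeLa cells exposed to compounds for 18 h at 37 C and then loaded with LiveBLAzer B/G FRET substrate for 2 h at room temperature.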

Assay [19] shares this target. The experiment in a line: qHTS assay to identify small molecule antagonists of the glucocorticoid receptor (GR) signaling pathway (AID 720692; active = well fitted inhibition curve with a large enough effect in the signal ratio in the repeat runs, not every such curve was filed as active; the % refers to the signal ratio; also: potency is read from the fitted curve at half-maximal effect). A digest of the protocol:
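Fluorescence from cleaved LiveBLAzer B/G FRET substrate reports GRE-driven beta-lactamase in HeLa cells; compounds are tested against 5 nM dexamethasone (final) over 18 h at 37 C, substrate incubation 2 h at room temperature.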

Assay [20] can be described thus: qHTS assay to test for compound auto fluorescence at 590 nm (red) in HEK293 cells (AID 720679). The gist of the method: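 We plated HEK293 cells in 10% dialyzed FBS medium, let them adhere for 4-5 hr, then added 23 nL compound. Overnight at 37C and 5% CO2 preceded fluorescence measurement at 540/590nm.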

Where “and” joins values, the source holds several entries; their conditions need not be identical. Equal entries are not always repeated. Results filed as inconclusive are left out. The source holds several records for some structures; these can differ, active in one and inactive in another. Calls of active or inactive are those of the source. Unless noted, calls follow the shape of the dose curve; as a rule, active = well fitted curve in the direction sought with a large enough effect in the repeat runs; inconclusive = weak or mixed curves; inactive = no such curve, though single readings can be large; an effect the other way counts as inactive or inconclusive.

Glucocorticoid receptor (Homo sapiens), sequence (P04150 whole entry, looked up): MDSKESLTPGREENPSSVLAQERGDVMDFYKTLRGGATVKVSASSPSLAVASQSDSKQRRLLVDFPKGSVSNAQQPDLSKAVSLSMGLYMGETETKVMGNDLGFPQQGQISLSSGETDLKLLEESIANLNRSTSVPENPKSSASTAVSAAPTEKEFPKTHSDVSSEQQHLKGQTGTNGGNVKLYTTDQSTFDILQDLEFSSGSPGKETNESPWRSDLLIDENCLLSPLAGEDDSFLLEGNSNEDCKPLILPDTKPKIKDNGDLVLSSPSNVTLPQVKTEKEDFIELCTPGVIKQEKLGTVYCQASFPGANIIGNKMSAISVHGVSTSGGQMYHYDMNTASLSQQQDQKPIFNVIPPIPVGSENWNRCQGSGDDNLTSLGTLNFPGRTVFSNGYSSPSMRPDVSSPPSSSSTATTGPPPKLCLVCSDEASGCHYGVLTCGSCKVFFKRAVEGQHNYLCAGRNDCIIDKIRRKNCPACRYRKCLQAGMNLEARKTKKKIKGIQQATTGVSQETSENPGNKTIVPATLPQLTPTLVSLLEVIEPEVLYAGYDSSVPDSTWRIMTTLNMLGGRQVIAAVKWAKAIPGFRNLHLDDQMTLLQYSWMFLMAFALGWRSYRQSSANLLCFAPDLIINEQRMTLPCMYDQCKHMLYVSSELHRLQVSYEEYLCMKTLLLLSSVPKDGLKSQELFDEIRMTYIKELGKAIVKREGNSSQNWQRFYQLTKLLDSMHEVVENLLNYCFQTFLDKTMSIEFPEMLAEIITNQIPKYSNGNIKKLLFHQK

With `C=Cc1ccc(S(=O)(=O)O)cc1`, the Potency result in assay [1], in [2], in assay [3], in [4], in assay [5] and in [6] was “inactive” each time. The Potency result in [9], in assay [11], in assay [15], in assay [17] and in assay [18] was “inactive” throughout. Also, the call in assay [7], in assay [8], in [10], in assay [12], in assay [13] and in assay [14] was inactive. The molecule was classed as inactive in assay [16]. Further, the Potency result in [19] was “inactive and 19.5 µM (active)”.

Regarding `c1csc(SSc2cccs2)c1`, the Potency entry in assay [1], in assay [2], in assay [3], in assay [4], in assay [5] and in assay [6] was “inactive” each time. Moreover, the Potency entry in assay [9], in [11], in assay [15], in [17] and in assay [18] was “inactive” in each case. Further, the molecule was called inactive in assay [7], in assay [8], in assay [20], in assay [10], in [13] and in assay [14]. In addition, the call in [16] was inactive.

For `Cc1[nH]cnc1CN1CCc2c(c3ccccc3n2C)C1=O`, the Potency entry in [1], in assay [2], in assay [3], in assay [4], in assay [5] and in [6] was “inactive” throughout. Also, the Potency entry in [9], in assay [11], in [15] and in assay [17] was “inactive” throughout. Besides, the outcome in assay [7], in assay [8], in assay [20], in assay [10], in [12] and in [13] was inactive. Besides, the call in [14] and in assay [16] was inactive.

As for `CCCC(=O)C(=O)O`, the Potency result in [1], in [2], in [3], in assay [4], in [5] and in assay [6] was “inactive” each time. The Potency result in assay [9], in assay [11], in [15], in assay [17] and in assay [18] was “inactive” each time. For the same molecule, the result in [7], in assay [8], in [20], in assay [10], in assay [12] and in assay [13] was inactive. For the same molecule, the result in assay [14] and in assay [16] was inactive.

For the molecule `CCCCCCCC/C=C\CCCCCCCCCCCC(=O)O`, the Potency entry in assay [1], in assay [2], in [3], in assay [4], in [5] and in [6] was “inactive” in each case. Besides, the Potency entry in assay [9], in assay [11], in [15] and in [17] was “inactive” throughout. Besides, the molecule was called inactive in assay [7], in [8], in [20], in assay [10], in assay [12] and in assay [13]. Also, the molecule was called inactive in assay [14] and in assay [16].

`CC(CCC(=O)O)C(=O)O` (centres undefined): the Potency entry in [1], in assay [2], in assay [3], in assay [4], in assay [5] and in assay [6] was “inactive” in each case. For the same molecule, the Potency entry in assay [9], in assay [11], in assay [15], in [17] and in [18] was “inactive” throughout. Further, the molecule was called inactive in assay [7], in [8], in assay [20], in assay [10], in assay [12] and in assay [13]. The molecule was classed as inactive in [14] and in assay [16].

For the molecule `CO/N=C(/C(=O)N[C@@H]1C(=O)N2C(C(=O)O)=C(COC(N)=O)CS[C@H]12)c1ccco1`, the Potency result in assay [1], in assay [2], in assay [3], in [4], in [5] and in [6] was “inactive” in each case. The Potency entry in assay [9], in [11], in [15], in assay [17], in assay [18] and in assay [19] was “inactive” in each case. In addition, the outcome in [7], in [8], in [20], in assay [10], in assay [12] and in assay [14] was inactive.

For the origin of these results see PubChem BioAssay (Tox21).
